# Data: ChEMBL document CHEMBL1961873, “Compounds: GSK PKIS; Assays: Nanosyn kinase panel” (2012)
# Target: Leukocyte tyrosine kinase receptor (Homo sapiens) (UniProt P29376)
# Conditions: at 1 µM
# 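Note: each value is the mean inhibition of LTK.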
# Leukocyte tyrosine kinase receptor (Homo sapiens), sequence (P29376 whole entry): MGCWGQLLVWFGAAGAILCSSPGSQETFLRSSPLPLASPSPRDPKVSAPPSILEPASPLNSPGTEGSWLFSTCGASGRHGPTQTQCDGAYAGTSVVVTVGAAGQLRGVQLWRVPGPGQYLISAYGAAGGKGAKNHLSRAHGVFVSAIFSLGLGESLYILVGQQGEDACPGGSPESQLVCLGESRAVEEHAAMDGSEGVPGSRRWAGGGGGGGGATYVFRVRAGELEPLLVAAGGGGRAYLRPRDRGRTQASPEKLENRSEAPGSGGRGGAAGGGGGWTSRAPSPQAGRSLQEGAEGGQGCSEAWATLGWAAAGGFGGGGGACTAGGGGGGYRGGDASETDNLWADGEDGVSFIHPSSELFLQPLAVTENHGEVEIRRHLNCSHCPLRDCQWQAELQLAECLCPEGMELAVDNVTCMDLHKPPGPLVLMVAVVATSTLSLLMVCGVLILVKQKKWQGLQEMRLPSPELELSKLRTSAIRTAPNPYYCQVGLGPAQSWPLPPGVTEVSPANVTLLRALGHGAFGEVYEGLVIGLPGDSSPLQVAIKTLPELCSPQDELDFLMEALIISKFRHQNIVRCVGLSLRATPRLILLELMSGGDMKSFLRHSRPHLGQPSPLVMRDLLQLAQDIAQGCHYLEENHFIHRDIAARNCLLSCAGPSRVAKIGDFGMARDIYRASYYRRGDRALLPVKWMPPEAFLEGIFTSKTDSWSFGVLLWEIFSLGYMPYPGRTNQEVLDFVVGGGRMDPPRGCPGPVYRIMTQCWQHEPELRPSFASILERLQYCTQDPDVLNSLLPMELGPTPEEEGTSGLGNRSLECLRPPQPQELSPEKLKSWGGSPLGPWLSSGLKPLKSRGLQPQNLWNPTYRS
row,SMILES,inhibition
1,CN(c1ccc(NC(=O)Nc2ccc(OC(F)(F)F)cc2)cc1)c1ccnc(Nc2cccc(S(N)(=O)=O)c2)n1,6.43%
2,COc1ccc(-c2nn3ncccc3c2-c2ccnc(Nc3cccc(C(F)(F)F)c3)n2)cc1,2.59%
3,COC(=O)c1ccc2c(c1)C(=Cc1cc(Br)c(O)c(Br)c1)C(=O)N2,34%
4,Cc1ccc2c(-c3ccnc(Nc4cccc(C(F)(F)F)c4)n3)c(-c3ccccc3)nn2n1,2.99%
5,NS(=O)(=O)c1ccc(Nc2cc(-c3cccc(O)c3)n[nH]2)cc1,3.32%
6,COc1cc(/C=N/Nc2ncnc3c2cnn3C(C)C)ccc1O,3.76%
7,Cc1ccc2c(c1)/C(=N/Nc1ccc(S(N)(=O)=O)cc1)C(=O)N2,1%
8,OCc1ccc(-c2nc(-c3ccccn3)c(-c3ccc4c(c3)OCO4)[nH]2)cc1,4.28%
9,CC(C)c1ccc(Nc2nccc(-c3cnn4ncccc34)n2)cc1,10.6%
10,O=S(=O)(CCOCc1ccc(-c2ccc3ncnc(Nc4ccc(OCc5cccc(F)c5)c(Cl)c4)c3c2)o1)c1ccccc1,3.13%
11,O=C1Nc2ccccc2/C1=C/Nc1ccc2[nH]c(=O)[nH]c2c1,13.2%
12,CCCN1CCCC(c2ccc(Nc3nc(Nc4cc(F)ccc4C(N)=O)c4cc[nH]c4n3)c(OC)c2)C1 (stereo unspecified),95.5%
13,CN(C)c1cc2c(Nc3ccc4c(cnn4Cc4ccccc4)c3)ncnc2cn1,3.01%
14,CCS(=O)(=O)c1ccc(OC)c(Nc2nccc(N(C)c3ccc4c(C)n[nH]c4c3)n2)c1,37.5%
15,CCn1c(-c2nonc2N)nc2c(C#CC(C)(C)O)nc(OCCNC)cc21,4.95%
16,COc1cc(Nc2nccc(-c3cnn4ncccc34)n2)cc(OC)c1,34.1%
